According to the supplement of paper PMC9844399:
Where a name gives a salt, the structure may show the parent alone.

Test system: HeLa
Assay: nuclear count per well, robust Z-score vs DMSO; higher = more cells (less toxicity)
Details: 10 µM; 6 h
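Also: Hoechst-stained nuclei counted by automated confocal imaging of four fields per well in 384-well plates, with the robust Z-score based on the per-plate DMSO median and robust SD.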

| SMILES | nuclear count per well |
| --- | --- |
| CC(=O)[C@H]1CC[C@H]2[C@@H]3CCC4=CC(=O)CC[C@]4(C)[C@H]3CC[C@]12C [Progesterone] | 0.401 |
| c1ccc2c(-c3ccncc3)c[nH]c2c1 [Rockout] | 1.18 |
| CCCc1nc(C(C)(C)O)c(C(=O)O)n1Cc1ccc(-c2ccccc2-c2nnn[nH]2)cc1 [Olmesartan] | 0.195 |
| OC(c1cc(C(F)(F)F)nc2c(C(F)(F)F)cccc12)C1CCCCN1 (stereo not drawn) | -1.03 |
| CCCCCC[C@@H]([C@@H](C)O)n1cnc2c(N)ncnc21 (racemic) | 1.36 |
| CCCN[C@H]1CCc2nc(N)sc2C1 [Pramipexole Dihydrochloride Monohydrate] | 0.788 |
| N=C(NCCCCCCNC(=N)NC(=N)Nc1ccc(Cl)cc1)NC(=N)Nc1ccc(Cl)cc1 [Chlorhexidine Dihydrochloride] | -0.778 |
| CNC(=O)[C@H](Cc1c[nH]c2ccccc12)NC(=O)[C@@H](CC(=O)NO)CC(C)C | 0.44 |
| CCOC(=O)[C@H](CCc1ccccc1)N[C@H]1CCc2ccccc2N(CC(=O)O)C1=O | -0.363 |
| CC1=C(/C=C/C(C)=C/C=C/C(C)=C\C(=O)O)C(C)(C)CCC1 [Isotretinoin (13-Cis-Retinoic Acid)] | -0.689 |
| CCN(CC)CCCC(C)Nc1ccnc2cc(Cl)ccc12 (stereo not drawn) [Chloroquine Diphosphate] | 0.538 |
| COC(=O)[C@@H]1CC2=CC(=O)CC[C@]2(C)[C@@]23O[C@@H]2C[C@@]2(C)[C@@H](CC[C@@]24CCC(=O)O4)[C@H]13 [Eplerenone] | 0.279 |
| CCCc1nc(C)c2c(=O)nc(-c3cc(S(=O)(=O)N4CCN(CC)CC4)ccc3OCC)[nH]n12 [Vardenafil] | -0.564 |
| CC1(C)S[C@@H]2[C@H](NC(=O)Cc3ccccc3)C(=O)N2[C@H]1C(=O)O [Penicillin G Potassium (Benzylpenicillin)] | 1.08 |
| C#C[C@]1(O)CC[C@H]2[C@@H]3CCC4=CC(=O)CC[C@@H]4[C@H]3C(=C)C[C@@]21CC [Etonogestrel] | -1.34 |
| CN(C)[C@@H]1C(O)=C(C(N)=O)C(=O)[C@@]2(O)C(O)=C3C(=O)c4c(O)cccc4[C@@](C)(O)[C@H]3C[C@@H]12 [Tetracycline] | 0.0456 |
| CNC(=O)[C@H]1O[C@@H](n2cnc3c(NCc4cccc(I)c4)ncnc32)[C@H](O)[C@@H]1O | -1.23 |

| SMILES | nuclear count per well |
| --- | --- |
| CCCC[C@@H](C=O)NC(=O)[C@H](CC(C)C)NC(=O)[C@H](CC(C)C)NC(C)=O [Calpain Inhibitor I] | -2.07 |
| CCCSc1ccc2[nH]c(NC(=O)OC)nc2c1 [Albendazole] | -0.246 |
| Fc1ccc([C@@H]2CCNC[C@H]2COc2ccc3c(c2)OCO3)cc1 | -0.0465 |
| C[C@@H](CN1CC(=O)NC(=O)C1)N1CC(=O)NC(=O)C1 [Dexrazoxane] | -0.579 |
| C#C[C@]1(O)CC[C@H]2[C@@H]3CCC4=CCCC[C@@H]4[C@H]3C(=C)C[C@@]21CC [Desogestrel] | 0.13 |
| CCCCC[C@H](O)/C=C/[C@H]1[C@H](O)CC(=O)[C@@H]1C/C=C\CCCC(=O)O [Dinoprostone] | -0.453 |
| Fc1ccc(C(c2ccc(F)cc2)N2CCN(C/C=C/c3ccccc3)CC2)cc1 | -1.4 |
| CCN(CC)CCOc1ccc(C(=C(Cl)c2ccccc2)c2ccccc2)cc1 [Clomiphene citrate salt] | 1.23 |
| CNC[C@H](O)c1cccc(O)c1 [Phenylephrine] | -0.74 |
| C[C@]12CC[C@@H]3c4ccc(O)cc4C[C@@H](CCCCCCCCC[S+]([O-])CCCC(F)(F)C(F)(F)F)[C@H]3[C@@H]1CC[C@@H]2O (stereo partly drawn) [Fulvestrant] | 1.12 |
| OC(CCN1CCCCC1)(c1ccccc1)C1CC2C=CC1C2 (stereo not drawn) | 0.74 |
| Cl.O=C([O-])c1ccc(-c2c3nc(c(-c4ccc(C(=O)O)cc4)c4nc(c(-c5ccc(C(=O)O)cc5)c5ccc([nH]5)c(-c5ccc(C(=O)[O-])cc5)c5ccc2[n-]5)C=C4)C=C3)cc1.[Mn+3] [MnTBAP chloride] | 0.88 |
| Nc1ccc(C(=O)O)c(O)c1 [4-Aminosalicylic Acid] | 0.704 |
| O=Nc1c(-c2c(O)[nH]c3ccccc23)[nH]c2ccccc12 [Indirubin-3'-monoxime] | -0.0877 |
| CCCCCCCCCCCCCCOc1ccc(C(=O)O)o1 | -0.53 |
| COC(=O)c1ccc(O)cc1 [Methylparaben] | 0.306 |
